From PubChem BioAssay (Tox21)
Records with an inconclusive call do not appear. The source made the active and inactive calls. The call rests on the fitted dose curve; in most records, active means well fitted cell-killing curve with a large enough effect in the repeat runs; inconclusive means weak or mixed curves, or effect the other way; inactive means flat fitted curve, though single readings scatter.

assay: Nuclear factor erythroid 2-related factor 2/antioxidant responsive element (Nrf2/ARE) small molecule agonists: qHTS cell viability counter screen in human keratinocytes (AID 1919968); conditions: KeratinoSens HaCaT ARE cells viability, CellTiter-Fluor, 24 h; series mostly up to 92.4 µM; activity change, negative = cytotoxicity: at the top concentration; further: nearly all actives have a fitted effect of over 55% in size
Source text: U.S. Tox21 Program National Center for Advancing Translational Sciences [NCATS] Division of Preclinical Innovation [DPI] U.S. Environmental Protection Agency [EPA] National Institutes of Environmental Health Sciences [NIEHS] National Toxicology Program [NTP] U.S. Food and Drug Administration [FDA] Tox21 Assay Overview: Oxidative stress has been implicated in the pathogenesis of a variety of diseases ranging from cancer to neurodegeneration. The antioxidant response element (ARE) signaling pathway plays an important role in the amelioration of oxidative stress. The KeratinoSens (Givaudan, Switzerland) is an in vitro test method which quantifies luciferase induction as a measure of activation of Keap1-Nrf2-antioxidationt/electrophile response element (ARE) dependant pathway in HaCaT human keratinocytes stably transfected with a selectable plasmid. The KeratinoSens assay is a cell-based assay with a reporter cell line to detect potential skin sensitizers by their ability to induce the Nrf2/ARE-response. The activation of the report gene under culture conditions can be detected by ONE-Glo Luciferase Assay System (Promega, Madison, WI). This cell line has been used to screen the Tox21 10K compound library to identify agonists that induce oxidative stress. The cytotoxicity of the Tox21 compound library against the KS-ARE cell line was tested in parallel by measuring the cell viability using CellTiter- Fluor assay system (Promega, Madison, WI) in the same wells.
Tox21 Assay Protocol Summary: HaCaT derived cell line KeratinoSens were dispensed at 1,500 cells/5uL/well in 1536-well white wall/solid bottom plates using a Multidrop Combi (ThermoFisher Scientific, Waltham, MA) dispenser. After the assay plates were incubated at 37 C/5% CO2 for 5 h, 23 nL of compounds dissolved in DMSO, positive controls or DMSO only was transferred to the assay plate by a pintool workstation (Kalypsys, San Diego, CA). The plates were incubated at 37 C/5% CO2 for 23 h, followed by addition of 1uL/well of CellTiter-Fluor reagent into the assay plates using a Flying Reagent Dispenser (Aurora Discovery, San Diego, CA) for cell viability readout that measures cytotoxicity. After 1 h incubation at 37 C/5% CO2 the fluorescence intensity was measured using a ViewLux (PerkinElmer, Shelton, CT) plate reader.
On the % scale 0 is the no-effect control and ±100 the full control effect; potency means the concentration at half of the fitted maximal effect.

Row | SMILES | activity change, negative = cytotoxicity | Potency
1 | O=C(O)[C@@H]1CSCN1 | 0.881% [at 42.5 µM] (inactive) | –
2 | CN1C(C(=O)Nc2ccccn2)=C(O)c2sccc2S1(=O)=O | -6.22% [at 42.5 µM] (inactive) | –
3 | COc1cc(N)ccc1C | 2.73% (inactive) | –
4 | C=CCN(CC=C)CC=C | 4.12% (inactive) | –
5 | N#Cc1ccccc1O | 2.96% (inactive) | –
6 | O=C(O)/C=C(\CC(=O)O)C(=O)O | 4.89% [at 42.5 µM] (inactive) | –
7 | CCC(=O)OCCOc1ccccc1 | 2.96% (inactive) | –
8 | COC(C)(C)CC(C)=O | 7.6% (inactive) | –
9 | Cc1cccc(C(=O)O)c1O | 2.86% [at 42.5 µM] (inactive) | –
10 | NC[C@H]1O[C@H](O[C@H]2[C@H](O)[C@@H](O[C@H]3O[C@H](CO)[C@@H](O)[C@H](N)[C@H]3O)[C@H](N)C[C@@H]2N)[C@H](O)[C@@H](O)[C@@H]1O | 2.11% [at 8.39 µM] (inactive) | –
11 | O=c1[nH]sc2ccccc12 | – | 24.3 µM (active)
12 | COc1ccc(CCO)cc1 | 0.179% (inactive) | –
13 | COc1ccccc1OCC1CNC(=O)O1 (stereo not given) | -3.94% [at 42.5 µM] (inactive) | –
14 | O=c1[nH]c2ccc(S(=O)CCN3CCC(Cc4ccc(F)cc4)CC3)cc2o1 (stereo not given) | 3.28% (inactive) | –
15 | CCOC(=O)[C@@](C)(N)Cc1ccc(O)c(O)c1 | 2.64% [at 42.5 µM] (inactive) | –
16 | CC(O)C1CCCCC1 (stereo not given) | -2.53% (inactive) | –
17 | CCCOc1sc(C(=O)N2CCC(c3cc(CN)ccc3F)CC2)c(C)c1Br | – | 17.7 µM (active)
18 | C1CCC2=NCCCN2CC1 | 5.58% (inactive) | –
19 | Clc1ccc(C(Cn2ccnc2)OCc2ccc(Sc3ccccc3)cc2)c(Cl)c1 (stereo not given) | 10.6% [at 42.5 µM] (inactive) | –
20 | CCN(C(=O)N(CC)c1ccccc1)c1ccccc1 | 0.0411% (inactive) | –

Row | SMILES | activity change, negative = cytotoxicity | Potency
21 | Cn1c(=O)c2c(ncn2CCO)n(C)c1=O | 3.18% [at 42.5 µM] (inactive) | –
22 | CC(C)NCC(O)COc1ccc(CC(N)=O)cc1 (stereo not given) | -9.12% (inactive) | –
23 | CN(C)CCOc1ccc(/C(=C(/CCCl)c2ccccc2)c2ccccc2)cc1 | – | 22.8 µM (active)
24 | CC1=C(C/C=C(\C)CCC[C@H](C)CCC[C@H](C)CCCC(C)C)C(=O)c2ccccc2C1=O | -2.52% [at 42.5 µM] (inactive) | –
25 | CC/C(C)=N\O[Si](C)(O/N=C(\C)CC)O/N=C(\C)CC | 4.99% (inactive) | –
26 | Cc1ccc2c(c1)CCCN2 | 1.67% (inactive) | –
27 | CCCCCCCCCCCCCCCBr | 1.21% [at 42.5 µM] (inactive) | –
28 | CCN1CCN(C(=O)N[C@@H](C(=O)N[C@@H]2C(=O)N3[C@@H]2SC(C)(C)[C@H]3C(=O)O)c2ccccc2)C(=O)C1=O | -1.55% [at 42.5 µM] (inactive) | –
29 | CCCCOC(=O)CO | -4.68% (inactive) | –
30 | CCOc1ccccc1OCCN[C@H](C)Cc1ccc(OC)c(S(N)(=O)=O)c1 | -8.24% [at 42.5 µM] (inactive) | –
31 | Clc1ccc2nsnc2c1NC1=NCCN1 | 2.58% [at 42.5 µM] (inactive) | –
32 | O=[N+]([O-])c1ccc(O)cc1C(F)(F)F | – | 30.6 µM (active)
33 | CCCCCCCCCCCCCC(=O)OC | 1.93% (inactive) | –
34 | CC1=C(C(=O)O)N2C(=O)[C@@H](NC(=O)[C@H](N)c3ccc(O)cc3)[C@H]2SC1 | 4.09% [at 42.5 µM] (inactive) | –
35 | CC(N=C(NC#N)Nc1ccncc1)C(C)(C)C (stereo not given) | 0.943% [at 42.5 µM] (inactive) | –
36 | C[C@@H](C1=C(CCN(C)C)Cc2ccccc21)c1ccccn1 | 2.34% [at 42.5 µM] (inactive) | –
37 | CC1(C)O[C@@H]2C[C@H]3[C@@H]4C[C@H](F)C5=CC(=O)C=C[C@]5(C)[C@H]4[C@@H](O)C[C@]3(C)[C@]2(C(=O)CO)O1 | 7.32% [at 42.5 µM] (inactive) | –
38 | CC1CN(c2ccccc2)NC1=O (stereo not given) | 6.78% (inactive) | –
39 | CCCC(=O)O[C@]1(C(=O)CO)CC[C@H]2[C@@H]3CCC4=CC(=O)CC[C@]4(C)[C@H]3[C@@H](O)C[C@@]21C | 0.48% [at 42.5 µM] (inactive) | –
40 | CC(C)COC(=O)C(C)C | -1.25% (inactive) | –
